Results filed as inconclusive are left out. Calls of active or inactive are those of the source. Unless noted, the call rests on the fitted dose curve; in most records, active means well fitted curve in the direction sought with a large enough effect in the repeat runs; inconclusive means weak or mixed curves; inactive means no such curve, though single readings can be large; an effect the other way counts as inactive or inconclusive.
How the values were obtained:
[1] = qHTS assay to test for compound auto fluorescence at 535 nm (green) in HEK293 cells (AID 720680); further: on the % scale 0 is the no-effect control and ±100 the full control effect
[2] = qHTS assay to test for compound auto fluorescence at 535 nm (green) in HEK293 cell free culture (AID 720682); further: on the % scale 0 is the no-effect control and ±100 the full control effect
Summary of the method: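 Green-label autofluorescence (485 nm excitation, 535 nm emission) measured on compound added to cell-free culture medium (DMEM, 10% FBS). Output is expressed relative to fluorescein.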

[3] = qHTS assay to test for compound auto fluorescence at 590 nm (red) in HEK293 cell free culture (AID 720683); further: on the % scale 0 is the no-effect control and ±100 the full control effect
Summary of the method: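 Cell-free wells of DMEM with 10% FBS received compound, and intrinsic fluorescence was read at excitation/emission 540/590 nm. Values expressed as equivalence to Rose Bengal sodium.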

[4] = qHTS assay to test for compound auto fluorescence at 590 nm (red) in HepG2 cell free culture (AID 720684); further: on the % scale 0 is the no-effect control and ±100 the full control effect
Summary of the method: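 Rose Bengal sodium served as the reference for red signal. Test compounds were dispensed into serum-containing MEM (10% FBS) without cells, and plates were read at 540/590 nm.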

[5] = qHTS assay to test for compound auto fluorescence at 535 nm (green) in HepG2 cell free culture (AID 720686); further: on the % scale 0 is the no-effect control and ±100 the full control effect
[6] = target: Glucocorticoid receptor (Homo sapiens) (UniProt P04150); assay: qHTS assay to identify small molecule agonists of the glucocorticoid receptor (GR) signaling pathway (AID 720691; active means well fitted activation curve with a large enough effect in the signal ratio in the repeat runs, not every such curve was filed as active; the % refers to the signal ratio; further: on the % scale 0 is the no-effect control and ±100 the full control effect)
Sequence of Glucocorticoid receptor (Homo sapiens) (P04150 whole entry, looked up): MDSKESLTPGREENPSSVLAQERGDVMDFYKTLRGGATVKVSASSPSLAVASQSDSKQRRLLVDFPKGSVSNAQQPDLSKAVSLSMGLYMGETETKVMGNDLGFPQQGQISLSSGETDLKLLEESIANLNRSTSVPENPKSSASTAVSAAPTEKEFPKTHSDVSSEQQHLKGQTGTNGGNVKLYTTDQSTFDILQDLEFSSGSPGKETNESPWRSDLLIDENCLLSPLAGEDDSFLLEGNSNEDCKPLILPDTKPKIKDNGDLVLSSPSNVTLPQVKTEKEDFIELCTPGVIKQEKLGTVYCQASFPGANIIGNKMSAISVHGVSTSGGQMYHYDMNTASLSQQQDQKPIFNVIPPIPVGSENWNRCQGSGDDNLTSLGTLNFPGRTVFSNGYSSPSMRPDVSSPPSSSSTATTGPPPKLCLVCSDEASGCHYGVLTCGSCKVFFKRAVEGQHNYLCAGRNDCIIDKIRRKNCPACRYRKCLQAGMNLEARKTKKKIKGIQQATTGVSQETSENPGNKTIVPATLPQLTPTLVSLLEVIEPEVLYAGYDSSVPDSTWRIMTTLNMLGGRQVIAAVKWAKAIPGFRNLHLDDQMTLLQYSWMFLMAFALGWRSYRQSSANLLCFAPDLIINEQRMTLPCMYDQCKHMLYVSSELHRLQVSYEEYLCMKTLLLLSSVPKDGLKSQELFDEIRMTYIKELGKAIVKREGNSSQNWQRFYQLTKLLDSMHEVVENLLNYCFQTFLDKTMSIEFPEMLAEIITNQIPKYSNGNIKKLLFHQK
Summary of the method: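 Compounds in DMSO, alongside positive controls, were added to GR-bla HeLa reporter cells and incubated 18 h at 37 C; GRE-driven beta-lactamase was detected by fluorescence after 2 h with FRET substrate at room temperature.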

[7] = qHTS assay to identify small molecule antagonists of the glucocorticoid receptor (GR) signaling pathway - cell viability counter screen (AID 720693); further: nearly all actives have a fitted effect of over 55% in size; further: potency means the concentration at half of the fitted maximal effect
[8] = qHTS assay for identifying genotoxic compounds that show differential cytotoxicity against isogenic chicken DT40 cell lines with known DNA damage response pathways - wild type cell line (AID 743012); further: nearly all actives have a fitted effect of over 60% in size; further: potency means the concentration at half of the fitted maximal effect
Summary of the method: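 Viability of DNA repair-proficient chicken DT40 cells was assessed by CellTiter-Glo luminescence following 40 h compound exposure at 37 C/5% CO2.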

[9] = qHTS assay for identifying genotoxic compounds that show differential cytotoxicity against isogenic chicken DT40 cell lines with known DNA damage response pathways - Rev3 mutant cell line (AID 743014); further: nearly all actives have a fitted effect of over 55% in size; further: potency means the concentration at half of the fitted maximal effect
[10] = qHTS assay for identifying genotoxic compounds that show differential cytotoxicity against isogenic chicken DT40 cell lines with known DNA damage response pathways - Rad54/Ku70 mutant cell line (AID 743015); further: nearly all actives have a fitted effect of over 60% in size; further: potency means the concentration at half of the fitted maximal effect
[11] = qHTS assay to identify small molecule antagonists of the androgen receptor (AR) signaling pathway - cell viability counter screen (AID 743033; further: nearly all actives have a fitted effect of over 45% in size; further: potency means the concentration at half of the fitted maximal effect)
[12] = qHTS assay to identify small molecule antagonists of the androgen receptor (AR) signaling pathway using the MDA cell line - cell viability counter screen (AID 743041; further: nearly all actives have a fitted effect of over 45% in size; further: potency means the concentration at half of the fitted maximal effect)
Summary of the method: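 Cytotoxicity counter screen: MDA-kb2 AR-luc cells, compound + R1881, 16 h, 37C, 0% CO2; CellTiter-Fluor added at 15.5 h, fluorescence read after 30 min.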

[13] = qHTS assay to test for compound auto fluorescence at 460 nm (blue) in HEK293 cell free culture (AID 720681); further: on the % scale 0 is the no-effect control and ±100 the full control effect
Summary of the method: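 Compounds were added to cell-free DMEM with 10% FBS and fluorescence read directly. The blue channel used 405 nm excitation and 460 nm emission, with triamterene as the reference fluorophore.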

[14] = qHTS assay to test for compound auto fluorescence at 460 nm (blue) in HepG2 cell free culture (AID 720685); further: on the % scale 0 is the no-effect control and ±100 the full control effect
Summary of the method: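 Cell-free plates of MEM plus 10% FBS received 23 nL compound or DMSO vehicle; blue-channel (405/460 nm) intensity scored against triamterene as reference fluorophore.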

[15] = target: Androgen receptor (Homo sapiens) (UniProt P10275); assay: qHTS assay to identify small molecule antagonists of the androgen receptor (AR) signaling pathway (AID 743035; active means well fitted inhibition curve with a large enough effect in the signal ratio in the repeat runs, not every such curve was filed as active; the % refers to the signal ratio; further: potency means the concentration at half of the fitted maximal effect)
Sequence of Androgen receptor (Homo sapiens) (P10275 whole entry, looked up): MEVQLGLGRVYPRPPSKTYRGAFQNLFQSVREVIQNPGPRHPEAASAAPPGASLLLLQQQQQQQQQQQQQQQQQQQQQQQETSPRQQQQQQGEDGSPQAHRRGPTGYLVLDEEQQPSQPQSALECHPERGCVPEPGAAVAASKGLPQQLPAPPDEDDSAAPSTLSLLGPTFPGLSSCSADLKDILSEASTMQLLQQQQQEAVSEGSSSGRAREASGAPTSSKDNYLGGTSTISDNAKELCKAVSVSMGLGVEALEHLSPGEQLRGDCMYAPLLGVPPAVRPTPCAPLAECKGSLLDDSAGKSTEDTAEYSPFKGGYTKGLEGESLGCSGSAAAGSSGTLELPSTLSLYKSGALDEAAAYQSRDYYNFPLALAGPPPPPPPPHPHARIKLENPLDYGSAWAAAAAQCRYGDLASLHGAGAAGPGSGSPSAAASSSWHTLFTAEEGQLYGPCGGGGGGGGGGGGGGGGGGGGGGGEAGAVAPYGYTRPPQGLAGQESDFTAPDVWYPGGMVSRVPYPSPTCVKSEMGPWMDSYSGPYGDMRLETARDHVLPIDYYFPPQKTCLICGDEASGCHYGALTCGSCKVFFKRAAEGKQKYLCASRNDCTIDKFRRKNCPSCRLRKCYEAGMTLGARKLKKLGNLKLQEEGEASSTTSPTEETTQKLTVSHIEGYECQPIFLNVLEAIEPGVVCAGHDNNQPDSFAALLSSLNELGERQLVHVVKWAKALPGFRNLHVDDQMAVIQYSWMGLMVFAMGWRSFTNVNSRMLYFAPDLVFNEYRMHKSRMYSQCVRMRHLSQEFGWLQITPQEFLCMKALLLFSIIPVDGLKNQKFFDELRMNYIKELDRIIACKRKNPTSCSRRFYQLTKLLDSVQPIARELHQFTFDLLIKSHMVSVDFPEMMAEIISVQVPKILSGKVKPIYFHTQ
Summary of the method: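 Reporter HEK293 cells were exposed to compounds and R1881 overnight (16 h, 37C); beta-lactamase activity was then quantified by FRET fluorescence.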

[16] = target: Androgen receptor (Homo sapiens) (UniProt P10275); assay: qHTS assay to identify small molecule agonists of the androgen receptor (AR) signaling pathway using the MDA cell line (AID 743040; further: on the % scale 0 is the no-effect control and ±100 the full control effect; nearly all actives have a fitted effect of over 20% in size)
Summary of the method: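 Luciferase read-out, ONE-Glo, 30 min RT. Cells: MDA-kb2 AR-luc, MMTV promoter with AR and GR response elements. Compound exposure 16 h, 37C, 0% CO2, after 5 h pre-incubation. qHTS agonist mode.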

[17] = qHTS assay to test for compound auto fluorescence at 460 nm (blue) in HepG2 cells (AID 720687); further: on the % scale 0 is the no-effect control and ±100 the full control effect
Summary of the method: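 HepG2 cells in MEM with 10% FBS, attached overnight at 37 C, were exposed to compound or DMSO for 1 hr at 37 C, 5% CO2. Blue fluorescence was read at 405/460 nm, with triamterene as reference fluorophore.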

[18] = target: Androgen receptor (Homo sapiens) (UniProt P10275); assay: qHTS assay to identify small molecule antagonists of the androgen receptor (AR) signaling pathway using the MDA cell line (AID 743042; further: on the % scale 0 is the no-effect control and ±100 the full control effect; nearly all actives have a fitted effect of over 55% in size)
Summary of the method: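 MDA-kb2 breast carcinoma cells carrying MMTV-luciferase (AR/GR responsive) were co-treated with compounds and the agonist R1881 for 16 h at 37C. Inhibition read as ONE-Glo luminescence; CellTiter-Fluor fluorescence measured in parallel for cytotoxicity.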

[19] = target: Glucocorticoid receptor (Homo sapiens) (UniProt P04150); assay: qHTS assay to identify small molecule antagonists of the glucocorticoid receptor (GR) signaling pathway (AID 720692; active means well fitted inhibition curve with a large enough effect in the signal ratio in the repeat runs, not every such curve was filed as active; the % refers to the signal ratio; further: potency means the concentration at half of the fitted maximal effect)
Summary of the method: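 In a 1536-well cell format, compounds were added 4 h after seeding GR-bla HeLa cells, together with dexamethasone at 5 nM final; reporter activity was measured by FRET-substrate fluorescence following 18 h at 37 C.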

CCOC(=O)c1ccc(C#Cc2ccc3c(c2)C(C)(C)CCS3)nc1
inactive: outcome [1] | outcome [2] | outcome [3] | outcome [4] | outcome [5] | Potency [6] | Potency [7] | Potency [11] | Potency [12]
active: Potency [8] 23.7 µM | Potency [9] 29.8 µM | Potency [10] 29.8 µM

CCC1NC(=O)c2cc(S(N)(=O)=O)c(Cl)cc2N1 (stereo not given)
inactive: fluorescence, % of fluorescein [1] -0.0959% [at 18.6 µM] | fluorescence, % of fluorescent control [13] -0.0955% [at 18.6 µM] | activity change [2] -0.178% [at 18.6 µM] | fluorescence, % of Rose Bengal [4] -0.427% [at 18.6 µM] | fluorescence, % of fluorescent control [14] -0.0342% [at 18.6 µM] | fluorescence, % of fluorescein control [5] 0.0837% [at 18.6 µM] | Potency [6] | Potency [7] | Potency [8] | Potency [10] | Potency [11] | Potency [12]

COc1cc(C(=O)NC2CCN(C)CC2)ccc1Nc1ncc2c(n1)N(C1CCCC1)CC(F)(F)C(=O)N2C
active: Potency [7] 22.5 µM | Potency [8] 0.0044 µM | Potency [9] 0.0025 µM | Potency [10] 0.0056 µM | Potency [11] 15.9 µM | Potency [15] 3.2 nM | Potency [12] 62.8 µM
inactive: outcome [1] | Potency [13] | outcome [2] | outcome [4] | Potency [14] | outcome [5] | outcome [16]

CC[C@]1(O)C[C@H]2CN(CCc3c([nH]c4ccccc34)[C@@](C(=O)OC)(c3cc4c(cc3OC)N(C=O)[C@H]3[C@@](O)(C(=O)OC)[C@H](OC(C)=O)[C@]5(CC)C=CCN6CC[C@]43[C@@H]65)C2)C1
inactive: outcome [1] | Potency [13] | outcome [2] | outcome [4] | Potency [14] | outcome [5] | Potency [17] | Potency [6] | Potency [7] | Potency [11] | outcome [16] | Potency [12] | Potency [18]
active: Potency [8] 0.0075 µM | Potency [9] 0.0053 µM | Potency [10] 0.0106 µM | Potency [15] 33.8 nM

COc1ncnc(NS(=O)(=O)c2ccc(N)cc2)c1OC
inactive: outcome [1] | Potency [13] | outcome [2] | outcome [4] | Potency [14] | outcome [5] | Potency [8] | Potency [9] | Potency [10] | Potency [11] | Potency [12]

CCC1(CO)COCOC1
inactive: outcome [1] | Potency [13] | outcome [2] | outcome [4] | Potency [14] | outcome [5] | Potency [17] | Potency [6] | Potency [19] | Potency [7] | Potency [11] | Potency [12]

C1C[C@@H]2[C@H]3CC[C@H](C3)[C@@H]2C1
inactive: outcome [1] | Potency [13] | outcome [2] | outcome [4] | Potency [14] | outcome [5] | Potency [17] | Potency [9] | Potency [11] | Potency [12]

CC(=O)[C@H]1[C@H](C#N)C[C@H]2[C@@H]3CC=C4C[C@@H](O)CC[C@]4(C)[C@H]3CC[C@@]21C
active: Potency [19] 10.6 µM | Potency [8] 37.1 µM | Potency [9] 37.1 µM
inactive: outcome [1] | Potency [13] | outcome [2] | Potency [14] | outcome [5] | Potency [17] | Potency [6] | Potency [7] | Potency [11] | Potency [12]

C=C1c2cccc(O)c2C(O)=C2C(=O)[C@]3(O)C(O)=C(C(N)=O)C(=O)[C@@H](N(C)C)[C@@H]3[C@@H](O)[C@H]12
inactive: fluorescence, % of fluorescent control [13] 1.43% [at 18.6 µM] | activity change [2] -0.0974% [at 18.6 µM] | fluorescence, % of fluorescent control [3] 0.464% [at 18.6 µM] | fluorescence, % of Rose Bengal [4] -0.515% [at 18.6 µM] | fluorescence, % of fluorescent control [14] 1.61% [at 18.6 µM] | fluorescence, % of fluorescein control [5] -0.0019% [at 18.6 µM] | fluorescence, % of fluorescent control [17] 1.19% [at 18.6 µM] | Potency [6] | Potency [19] | Potency [7] | Potency [8] | Potency [9] | Potency [10] | Potency [11] | Potency [12]

O=C(CCc1ccc(O)cc1)c1c(O)cc(O)cc1O
active: Potency [9] 62.5 µM
inactive: outcome [1] | Potency [13] | outcome [2] | Potency [14] | outcome [5] | Potency [17] | Potency [12] | Potency [18]

OCCN1CCN(CCCN2c3ccccc3Sc3ccc(Cl)cc32)CC1
active: Potency [8] 3.59 µM | Potency [9] 2.85 µM | Potency [10] 4.52 µM | Potency [11] 4.56 µM
inactive: fluorescence, % of fluorescent control [13] -0.0053% [at 18.6 µM] | activity change [2] -0.0092% [at 18.6 µM] | fluorescence, % of fluorescent control [3] 0.0511% [at 18.6 µM] | fluorescence, % of Rose Bengal [4] -0.146% [at 18.6 µM] | fluorescence, % of fluorescent control [14] 0.0187% [at 18.6 µM] | fluorescence, % of fluorescein control [5] 0.137% [at 18.6 µM] | fluorescence, % of fluorescent control [17] 0.0774% [at 18.6 µM] | Potency [6] | Potency [19] | Potency [7] | Potency [12]

C[C@]1(Cn2ccnn2)[C@H](C(=O)O)N2C(=O)C[C@H]2S1(=O)=O
inactive: outcome [1] | Potency [13] | outcome [2] | Potency [14] | outcome [5] | Potency [17] | Potency [7] | Potency [8] | Potency [9] | Potency [10] | Potency [11] | Potency [12]

NC1[C@H]2CN(c3nc4c(cc3F)c(=O)c(C(=O)O)cn4-c3ccc(F)cc3F)C[C@@H]12 (stereo not given in full)
inactive: outcome [1] | Potency [13] | outcome [2] | outcome [4] | Potency [14] | outcome [5] | Potency [17] | Potency [6] | Potency [7] | Potency [11] | outcome [16] | Potency [12] | Potency [18]
active: Potency [8] 4.73 µM | Potency [9] 6.68 µM | Potency [10] 7.5 µM

CC1=C(CC=O)C(C)(C)CCC1
inactive: outcome [1] | Potency [13] | outcome [2] | outcome [4] | Potency [14] | outcome [5] | Potency [17] | Potency [7] | Potency [11] | Potency [12]
active: Potency [8] 54.5 µM | Potency [10] 24.3 µM

O=c1c(O)c(-c2ccc(O)cc2)oc2cc(O)cc(O)c12
inactive: outcome [1] | Potency [13] | outcome [2] | Potency [14] | outcome [5] | Potency [17] | Potency [6] | Potency [7] | Potency [11] | Potency [12]
active: Potency [8] 32.8 µM | Potency [10] 36.8 µM

CCCCCCCC/C=C\CCCCCCCCCCCC(=O)O
inactive: outcome [1] | Potency [13] | outcome [2] | outcome [4] | Potency [14] | outcome [5] | Potency [7] | Potency [8] | Potency [9] | Potency [10] | Potency [11] | Potency [12] | Potency [18]

Reference: PubChem BioAssay (Tox21)
